# Laboratory results reported in ChEMBL document CHEMBL1157539, “Thousands of chemical starting points for antimalarial lead identification” (Nature, 2010).
# Experiments:
# Assay type in all cases: functional
# Plasmodium falciparum [1] = test: GSK_TCMDC: Inhibition of Plasmodium falciparum 3D7 in whole red blood cells, using parasite LDH activity as an index of growth. Test compounds present at 2uM
# Plasmodium falciparum [2] = test: GSK_TCMDC: Inhibition of Plasmodium falciparum Dd2 in whole red blood cells, using parasite LDH activity as an index of growth. Test compounds present at 2uM
# HepG2 = test: GSK_TCMDC: Percent inhibition of human HepG2 cell line. Test compounds present at 10uM.
SMILES,Inhibition (Plasmodium falciparum [1]),Inhibition (Plasmodium falciparum [2]),Inhibition (HepG2)
O=C(C=Cc1ccc(-c2ccccc2)cc1)N1CCC(CCN2CCC(c3c[nH]c4ccccc34)CC2)CC1,87%,16%,44%
O=S(=O)(Nc1cccc(CCN2CCCCC2CCN2CCCC2)c1)c1ccc2ccccc2c1 (stereo not drawn),91%,40%,22%
Cc1cccc(C(=O)Nc2ccnc(N3CCC(N(C)Cc4cccc(O)c4)CC3)c2)c1.O=C(O)C(F)(F)F,95%,41%,7%
CCN(CC)CC(O)c1cc(-c2ccc(C)cc2)nc2c(C)cc(C)cc12.Cl (stereo not drawn),100%,99%,3%
COc1cc(C(C)C)ccc1C1CCN(CCCCNC(=O)c2ccc(NC(=O)c3ccc(Cl)cc3)cc2)CC1.O=C(O)/C=C/C(=O)O,98%,99%,100%
Cl.Oc1ccc(C2CNCCc3c2cc(O)c(OCc2ccccc2)c3Cl)cc1 (stereo not drawn),98%,8%,14%
COc1ccc2nccc([C@@H](O)CN3CCC(NCc4cc5cccc6c5n(c4=O)CCC6)CC3)c2c1.O=C(O)C(=O)O,98%,97%,33%
NS(=O)(=O)c1cccc(Nc2nccc(-c3c(-c4cccc(NC(=O)c5c(F)cccc5F)c4)nn4ccccc34)n2)c1,98%,97%,81%
O=C(Cc1c[nH]cn1)Nc1cccc(-c2ccc(-c3nc4ccccc4[nH]3)cc2)c1,99%,72%,7%
CCN1CCN(Cc2ccc(NC(=O)c3cc4ccc5cccnc5c4[nH]3)cc2)CC1,100%,97%,0%
CCNc1cc(C(=O)N[C@@H](Cc2cc(F)cc(F)c2)[C@H](O)CNCc2cccc(C(F)(F)F)c2)cc(N2CCCCS2(=O)=O)c1.Cl,99%,80%,1%
CCOc1cc(C)ccc1N(C1CCN(CCCCNC(=O)c2ccc(-c3ccc(C(F)(F)F)cc3)cc2)CC1)S(=O)(=O)c1ccccc1,88%,85%,14%
O=S(=O)(c1cccc(Br)c1)N1CCCCC(c2ccc(C(F)(F)F)cc2)=N1,91%,92%,30%
NC1CCCN(Cc2ccc(-c3cccc(-c4nc5cc(F)ccc5[nH]4)c3)cc2)C1.O=C(O)C(F)(F)F (stereo not drawn),100%,75%,54%
COc1cccc(OCC2CCCN(CCCCNC(=O)c3ccc(NC(=O)c4ccc(Cl)cc4)cc3)C2)c1 (stereo not drawn),100%,49%,33%
C#C[C@H]1O[C@@H](n2cnc3c(Nc4cc(Br)cc(C(F)(F)F)c4)ncnc32)[C@H](O)[C@@H]1O,94%,56%,21%
CCCCOc1ccccc1C(=O)NCc1csc(-c2ccccc2)n1,93%,91%,17%
Cc1cc(-c2ccc(CNCc3ccsc3)cc2)ccc1S(=O)(=O)NCCN1CCCC1.O=C(O)C(F)(F)F,99%,49%,57%
COc1cccc(-c2nn(C)c3sc(C(=O)NCCN(C)Cc4ccccc4)cc23)c1,92%,26%,21%
CNCCNCc1ccc(-c2ccc(-c3nc4ccccc4[nH]3)s2)cc1.O=C(O)C(F)(F)F,99%,15%,11%
COc1ccc(-c2cn3c(C(=O)Nc4ccccc4Cl)c(-c4ccccc4)c4c3n2CCCC4)cc1,100%,1%,7%

SMILES,Inhibition (Plasmodium falciparum [1]),Inhibition (Plasmodium falciparum [2]),Inhibition (HepG2)
Cc1cc(OCCCN2CCC(NS(=O)(=O)c3cc(Br)c(Cl)s3)CC2)c2ccccc2n1,95%,39%,5%
CCCCC1(c2ccc(F)cc2)NC(=O)N(CC(=O)c2cc(C)n(Cc3ccco3)c2C)C1=O (stereo not drawn),82%,28%,6%
CS(=O)(=O)c1ccc2c(c1)CCN(CCC1CCC(NC(=O)c3cc4cccc(Br)c4[nH]3)CC1)CC2 (stereo not drawn),92%,7%,27%
COc1ccc(S(=O)(=O)Nc2ccc(C(=O)NCc3ccc(C(F)(F)F)cc3)cc2)cc1N1CCN(CC2CC2)CC1.O=C(O)C(F)(F)F,95%,1%,34%
CC(C(=O)Nc1ccc(Br)cc1Br)N1CCN(C(=O)c2ccco2)CC1 (stereo not drawn),91%,84%,3%
O=C(Nc1cccc(-c2cccc(-c3nc4cc(C(F)(F)F)ccc4[nH]3)c2)c1)c1ccc(=O)[nH]n1,100%,26%,63%
CCN(CCCN1CCCCC1)c1cc(C)nc(Nc2cc(Br)ccc2C)n1.O=C(O)C(F)(F)F,98%,39%,32%
Cc1sc2ccc(Cl)cc2c1S(=O)(=O)Nc1ccc2nccc(N3CC(C)NC(C)C3)c2c1.Cl (stereo not drawn),100%,100%,17%
CCCCCCCN(Cc1ccc(OC(C)(C)C(=O)OCC)cc1)C(=O)Nc1ccccc1OC(F)(F)F,95%,68%,0%
COc1ccc2ccccc2c1CON1C(=N)N=C(N)NC1(C)C.Cl,94%,5%,25%
CC(C)CNCc1ccc(OCc2cccc(COc3ccc(CNCC(C)C)cc3I)c2)c(I)c1.Cl,98%,84%,23%
NC(=O)c1ccc(NCC(=O)Nc2cccc(-c3cccc(-c4nc5ccccc5[nH]4)c3)c2)cc1,99%,30%,9%
Cl.O=C(Oc1ccc(C2CNCCc3c2cc(OC(=O)c2ccc(O)cc2)c(OC(=O)c2ccc(O)cc2)c3Cl)cc1)c1ccc(O)cc1 (stereo not drawn),90%,60%,0%
FC(F)(F)c1ccc2c(NN=Cc3cccc(Cl)c3)ccnc2c1,93%,59%,7%
COc1ccccc1N1CCN(Cc2cc(C(C)C)c(C)cc2O)CC1,97%,98%,7%
Cc1cccc2nc(-c3ccc(-c4cccc(NC(=O)c5ccncc5)c4)cc3)[nH]c12,98%,8%,46%
Cc1cc(Cl)ccc1OC(C)C(=O)N1CCc2ccccc21 (stereo not drawn),94%,78%,8%
CC1CCc2c(C(=O)N3CCc4ccccc4C3)csc2C1 (stereo not drawn),99%,75%,9%
O=C(Nc1ccc2c(c1)OCO2)c1cc(-c2cccnc2)cnc1NCc1ccc2c(c1)OCO2,87%,1%,2%
COc1ccc(C(=O)NC2CCN(c3ccnc4cc(Cl)ccc34)C2)cc1.O=C(O)C(F)(F)F (stereo not drawn),100%,100%,31%
Cc1nc(NC2=NCN(CCCN3CCOCC3)CN2)nc2c(C)cccc12,89%,62%,17%

SMILES,Inhibition (Plasmodium falciparum [1]),Inhibition (Plasmodium falciparum [2]),Inhibition (HepG2)
Oc1ccc(OCc2ccccn2)cc1,98%,0%,5%
Clc1ccc(CNCC2CCN(CC3CCCCC3)CC2)cc1Cl,92%,6%,18%
COc1cc(Nc2ncnc3cc(OC)c(OC)cc23)cc([N+](=O)[O-])c1.Cl,97%,6%,8%
COc1ccc(NC(=O)/C=C/c2ccc(-c3ccc(-c4noc(C)n4)cc3)cc2)cc1OCCN(C)C.O=C(O)C(=O)O,81%,31%,14%
COc1cc(F)c2ncc(Cl)c(C(O)CN3CCC(NC(=O)c4ccc5c(c4)NC(=O)CS5)CC3)c2c1.Cl (stereo not drawn),98%,68%,15%
OCCN1CCN(C(=S)NC2CCCCC2)CC1,93%,0%,49%
CC1(C)CCCN(C(=O)c2cccc(-n3nc(-c4ccc(Cl)cc4)cc3N)c2)C1,100%,98%,13%
CN(C(=O)c1cc2c(-c3cncnc3)cccc2[nH]1)c1ccccc1,92%,99%,1%
O=C(Cc1ccc[n+]([O-])c1)Nc1ccc(-c2cccc(-c3nc4cc(C(F)(F)F)ccc4[nH]3)c2)cc1,92%,49%,16%
Cc1ccccc1/N=C1\NC(=S)N(c2cccc(C(F)(F)F)c2)C12CCC(C(C)(C)C)CC2 (stereo not drawn),95%,25%,9%
O=C(Nc1cc(F)cc(F)c1)NC1CCN(CCCCCNC(=O)C2CC2c2ccc(Cl)c(Cl)c2)CC1 (stereo not drawn),100%,6%,49%
CCn1c(Cc2ccccc2)nnc1Sc1ccc([N+](=O)[O-])c(C#N)c1,93%,72%,8%
CC(C)NCc1ccc(-c2ccc(NC(=O)c3ccc(C#N)cc3)cc2)cc1.O=C(O)C(F)(F)F,90%,0%,23%
COc1cc(CCN(C)Cc2ccc(OC)c(OC)c2)ccc1NC(=O)c1cccc2c(O)c3cccc(F)c3nc12,100%,26%,14%
CN1CCCN(Cc2ccc(-c3ccc(NS(=O)(=O)c4cccc5cccnc45)cc3)cc2)CC1.O=C(O)C(F)(F)F,99%,85%,35%
Cc1cc(C(=O)CN2C(=O)NC3(CCCc4ccccc43)C2=O)c(C)n1Cc1ccco1 (stereo not drawn),90%,0%,11%
CCCCCCOc1ccc(C(=O)N(Cc2ccccc2)c2c(-c3ccccc3)nc3cc(C)ccn23)cc1,95%,96%,0%
O=C(/C=C/c1ccc(Cl)c(Cl)c1)N1CCC(CNCc2cccc3cc[nH]c23)CC1,85%,14%,1%
CN(C)c1cccc2c(S(=O)(=O)Nc3cccc(CCN4CCC(N5CCCCC5)CC4)c3)cccc12,98%,54%,41%
